About 540 (0.92%) of roughly 59,000 compounds were called active. About 33% were inconclusive and are not listed. No stated cut-off is given here; in the data, active means max fluorescein-equivalent concentration above about 10 nM; inconclusive means between about 1.1 nM and that limit; inactive means weaker than that. The full list was thinned out, with actives kept by preference. The source holds several records for some structures; these can differ, active in one and inactive in another.
Test: qHTS Assay for Spectroscopic Profiling in Fluorescein Spectral Region
Details: Compound autofluorescence, 480/540 nm; max fluorescein-equivalent concentration: stronger effect = higher value; outcome: fluorescein-equivalent
Text: NIH Molecular Libraries Screening Centers Network [MLSCN]
NIH Chemical Genomics Center [NCGC]
Occasionally, the artifactual effect may originate from the compound's own spectral or other biophysical properties which generally tend to track its assay concentration. Pre-screening/profiling the library with respect to the compounds' spectral properties should help one exclude false positives early on. While the most informative fluorescent profiling data set is obtained by performing a full excitation and emission scan of each well by using a monochromator-based plate reader, such an approach is practical only on a very limited scale as scanning each well requires long time. An alternative approach, applied here, is to perform plate reader scans using selected excitation and emission wavelength pairs to generate a multidimensional relational database that correlates compound concentration and the respective relative fluorescence intensity at a given wavelength set. A standard curve of fluorescein present on each plate as six-point concentration series, was used to compute a normalized fluorescence response, termed dye-equivalent concentration, for each compound at each concentration.
NCGC Assay Protocol Summary:
100 mM Tris buffer, pH 8.0
The wells in columns 1 through 4 of a Kalypsys polypropylene 1536-well compound plate were filled with standard solutions of fluorophore corresponding to the spectral region of interest. Solutions of Fluorescein were placed in the following wells: Q1, R1: 3 mM, Q2, R2: 300 uM, Q3, R3: 30 uM, Q4, R4: zero (DMSO), S1, T1: 3 uM, S2, T2: 900 nM, S3, T3: 300 nM, S4, T4: zero (DMSO).
Six uL of buffer were dispensed to 1536-well Greiner black plates. Compounds and dye standards (23 nL) were transferred via Kalypsys PinTool. The plates were incubated for 15 min at room temperature, and then read on ViewLux (Perkin-Elmer) High-throughput CCD imager using 480 nm and 540 nm excitation and emission filter set.
Keywords: NIH Roadmap, MLSCN, MLI, MLSMR, qHTS, NCGC, Fluorescein, Fluorescent Profiling.

Structure (SMILES)	max fluorescein-equivalent concentration	outcome
CCOc1ccc2[nH]c(=O)c(CN(CCCO)C(C)=O)cc2c1	inactive	–
COc1cccc(-c2nc(Nc3ccncc3)c3ccccc3n2)c1	inactive	–
COc1ccc(-c2ccc(-c3noc(-c4ccncc4)n3)c(OC)n2)cc1	inactive	–
COc1cccc(C(=O)c2cc3ccc(O)cc3oc2=O)c1	inactive	–
COc1cccc(NC(=O)CN(C)S(=O)(=O)c2ccc(C)cc2)c1	inactive	–
CCCn1c(O)c(CN2CCCC(C)C2)c(C)c(C#N)c1=O (centres undefined)	65 nM (active)	–
COc1cccc(Cn2c(=O)c(-c3cc(F)cc(F)c3)nc3cnc(OC)nc32)c1	inactive	–
COC(=O)c1ccc2c(=O)n(CC3CCCO3)c(=S)[nH]c2c1 (centres undefined)	inactive	–
CCOC(=O)N1CC=C2C(C#N)=C(N)C(C#N)(C#N)[C@H](c3cccs3)[C@H]2C1	12 nM (active)	–
CC1(C)C(=O)C2(CCCCC2)C(=O)OC1c1cccs1 (centres undefined)	inactive	–
CC(=O)c1ccc(NC(=O)N[C@@H](Cc2ccccc2)C(=O)O)cc1	inactive	–
Cc1cc2c(cc1C)NC1=C(N2)O[C@H](c2c[nH]c3ccc(COc4ccccc4)cc23)C1=O	inactive	–
COc1cc(NS(=O)(=O)c2ccc(NC(C)=O)cc2)cc(OC)c1	inactive	–
O=C(c1ccncc1)N1CCC2(CCCN(C(c3ccccc3)c3ccccc3)C2)CC1	inactive	–
Clc1ccc(C=Nc2ccc3c(c2)Cc2ccccc2-3)c(Cl)c1	inactive	–
COc1ccccc1CCn1c(=O)c(-c2cn(C)c3ccccc23)nc2cncnc21	inactive	–
CC1(C)S[C@@H]2[C@@H](NC(=O)[C@@H](N)c3ccccc3)C(=O)N2[C@H]1C(=O)O	inactive	–
O=S(=O)(NCCOc1cccc2cccnc12)c1ccc(F)cc1	inactive	–
COC(=O)C1=C(C)OC(N)=C(C#N)C1c1cc(OC)ccc1OC (centres undefined)	inactive	–
CCn1c(COc2cccc(OC)c2)nnc1SCC(=O)N1CCOCC1	inactive	–
Cc1ccccc1-c1nc(N(C)Cc2ccco2)c2ccccc2n1	inactive	–
O=C(COc1cccc(-n2cnnn2)c1)NCCC1=CCCCC1	inactive	–
NC(=O)C1CCN(C(=O)c2ccc(C(F)(F)F)cc2)CC1	inactive	–

Structure (SMILES)	max fluorescein-equivalent concentration	outcome
CN(C)CCSS(=O)(=O)O	inactive	–
C[C@@H]1CC[C@H]2[C@H](C)[C@H]3[C@H](C[C@H]4[C@@H]5CC=C6C[C@@H](O)CC[C@@]6(C)[C@@H]5C[C@@H](O)[C@]34C)N2C1	inactive	–
CN1CCN(c2ccc(NC(=O)COc3ccc(Cl)cc3Cl)cc2)CC1	inactive	–
Cc1cccc2cc(C#N)c(N3CCCC3)nc12	inactive	–
Cc1ccc(C(c2nnnn2CS(=O)(=O)c2ccc(C)cc2)N2CCC(C(N)=O)CC2)cc1 (centres undefined)	inactive	–
Cc1ccc(C(=O)NCC(=O)O)cc1S(=O)(=O)N1CCCCC1	inactive	–
CCOC(=O)c1cc2n(c1N)-c1ccccc1C2=O	780 nM (active)	–
Cc1cccn2c(=O)c3cc(C(=O)N4COCC4(C)C)n(C)c3nc12	inactive	–
CCc1cccc(C)c1NC(=O)CSc1nnc(-c2ccco2)n1N	inactive	–
CN(C)CCCn1c2ccccc2c2cnccc21	inactive	–
COCCn1c(=O)c(-c2cccc(F)c2)nc2cncnc21	inactive	–
Cc1ccc2nc(NCCCNC(=O)c3cnccn3)c(C#N)cc2c1	inactive	–
CC(C)CC(=O)N=C1SC2CS(=O)(=O)CC2N1CCc1ccccc1 (centres undefined)	inactive	–
COc1ccc2nc(N3CCCC(O)C3)c(C#N)cc2c1 (centres undefined)	16 nM (active)	–
COc1ccc(C(=O)N/N=C2/C(=O)c3c(C)cc(C)cc3CC2(C)C)cc1	inactive	–
COc1ccccc1Cc1nc(-c2ccc(C)cc2)no1	inactive	–
O=c1c(-c2ccc(F)cc2)nc2cnc(N3CCNCC3)nc2n1Cc1cccs1	inactive	–
COc1ccc(-c2nc(SCC(=O)N3CCOCC3)n[nH]2)cc1	inactive	–
COc1cccc(Nc2ncc3ncc(=O)n(C4CC4)c3n2)c1	inactive	–
O=C(c1ccco1)N1CCC2(CC1)CCN(c1ncccn1)CC2	inactive	–
Cc1ccc(C)c(NC(=O)C2CC(=O)N(C(C)C)C2)c1 (centres undefined)	inactive	–
CCCC(=O)Nc1cc(OCC)c(NC(=O)NC2CCCCC2)cc1OCC	inactive	–
COCCCn1c2nc3ccccc3nc2c2c(=O)n(Cc3ccc(Cl)cc3)c(C)nc21	inactive	–

Structure (SMILES)	max fluorescein-equivalent concentration	outcome
CCCn1c(SCC(=O)Nc2cccc(C(=O)OCC)c2)nnc1-c1ccoc1C	inactive	–
O=C(c1ccc([N+](=O)[O-])cc1)[C@@H](Br)[C@@H](Br)c1ccnc2ccccc12	inactive	–
CC1(C)Cc2cccc(OCC(=O)Nc3nccs3)c2O1	inactive	–
CC[C@H](c1ccccc1)c1cc(C(C)(C)C)cc(C(C)(C)C)c1O	inactive	–
CSCCC(Nc1nc2ccccc2s1)C(=O)O (centres undefined)	inactive	–
O=C(O)CS(=O)c1ccc2c3c(cccc13)C(=O)c1ccccc1-2 (centres undefined)	14 nM (active)	–
CCCCC(=O)Nc1ccc(C(=O)NCCCn2ccnc2)cc1	inactive	–
CCNc1ncc2ncc(=O)n(Cc3cccc(OC)c3)c2n1	inactive	–
CCOC(=O)c1sc(NC(=O)c2cc(S(=O)(=O)N3CCOCC3)ccc2C)nc1C	inactive	–
CCOC(=O)C1(Cc2ccc(O)cc2)NC(c2ccccc2F)C2C(=O)N(C)C(=O)C21 (centres undefined)	inactive	–
O=C(O)c1c(Br)c(Br)c(Br)c(Br)c1C1c2ccc(O)cc2Oc2cc(O)ccc21	320 nM (active)	–
O=c1[nH]nc(CSCc2ccccc2Cl)[nH]1	inactive	–
Cc1ccc(CC2CC(=O)N(c3ccc4c(c3)OCCO4)C2=O)cc1 (centres undefined)	inactive	–
Cc1ccc(-c2noc(CN3CCN(Cc4ccccc4)CC3)n2)cc1	inactive	–
O=C(c1cnccn1)N1CCC2(CCN(Cc3cc(C(F)(F)F)cc(C(F)(F)F)c3)CC2)CC1	inactive	–
Cc1ccc(S(=O)(=O)C(C#N)c2nc3ccccc3nc2N2CCCC2)cc1C (centres undefined)	14 nM (active)	–
COc1ccccc1N1CCN(c2nc3ccccc3n3nnnc23)CC1	12 nM (active)	–
CC1CN(C2CCN(C(=O)COc3ccccc3)CC2)CC(C)O1 (centres undefined)	inactive	–
CC(C)NC(=O)N1CC[C@@]2(CCCN(C(=O)c3ccco3)C2)C1	inactive	–
CCn1c(=N)c(S(=O)(=O)c2ccc(F)cc2)cc2c(=O)n3ccccc3nc21	29 nM (active)	–
C=CCNC(=O)C12CC3CC(C1)CC(C(=O)NCC=C)(C3)C2	inactive	–
COc1cc(OC)cc(C(=O)Nc2ccc(-c3nc4ccccc4o3)c(O)c2)c1	inactive	–
CCCn1c(=O)c2[nH]c(C3CCCC3)nc2n(CCC)c1=O	11 nM (active)	inactive

Structure (SMILES)	max fluorescein-equivalent concentration	outcome
Cc1csc(NC(=O)CN2CCCCCC2)n1	inactive	–
CCCOc1ccccc1-c1nc(SCCC(=O)O)n[nH]1	inactive	–
Cc1cc(C)c2cc(CN(Cc3cccs3)Cc3nnnn3CC3CCCO3)c(=O)[nH]c2c1 (centres undefined)	inactive	–
CCOc1ccc2nc(N3CCCN(C(=O)Nc4ccccc4C)CC3)c(C#N)cc2c1	29 nM (active)	–
Cc1cc(C)cc(NC(=O)C2CCN(c3nc(C)cc(C)n3)CC2)c1	inactive	–
Oc1ccccc1CNCc1ccccc1O	inactive	–
CC(C)c1ccc(-c2nn[nH]n2)cc1	inactive	–
CN1CCC2(CC1)CCN(S(=O)(=O)c1ccccc1)CC2	inactive	–
CCOC(=O)c1csc(NC(=O)c2ccc(S(=O)(=O)N3CCCC3)cc2)n1	inactive	–
COCCNC(=O)C(C#N)c1nc2ccccc2nc1N1CCN(Cc2ccc3c(c2)OCO3)CC1 (centres undefined)	inactive	–
CCNc1ncc2nc(CCc3ccccc3)c(=O)n(-c3ccc(OC)cc3)c2n1	inactive	–
CCON=C1C(C)(C)C(C)(C)C(C)(C)C1(C)C	inactive	–
Cc1cccn2c(=O)c3cc(C#N)c(=NC(=O)c4cccnc4)n(CC4CCCO4)c3nc12 (centres undefined)	18 nM (active)	–
CC(=O)c1ccc(N2C(=NC(=O)C(C)C)SC3CS(=O)(=O)CC32)cc1 (centres undefined)	inactive	–
C=CCn1c(COc2ccccc2C)nnc1SCC(=O)O	inactive	–
Cc1ccc2nc(CC(=O)c3ccc4ccccc4c3)c(=O)[nH]c2c1	inactive	–
CC(C)CNC(=O)C1CCCN(S(=O)(=O)c2ccc(-n3cnnn3)cc2)C1 (centres undefined)	inactive	–
CCn1c(COc2ccc(OC)cc2)nnc1SCC(=O)Nc1cc(OC)ccc1OC	inactive	–
CS(=O)(=O)N(C(=O)NC(=O)NC1CCS(=O)(=O)C1)C1CCCCC1 (centres undefined)	inactive	–
O=C(c1ccco1)N1CCC2(CC1)CN(c1ncccn1)C2	inactive	–
O=c1[nH]c(=O)n([C@H]2C[C@H](O)[C@H](CO)O2)cc1Br	inactive	–
CCC1CCCCN1C(=O)Nc1cccc(NC(=O)N2CCCCC2CC)c1 (centres undefined)	inactive	–
COc1ccc(-c2c3c(=O)n(C)c(=O)n(C)c3cn2NC(C)=O)cc1	inactive	–

Structure (SMILES)	max fluorescein-equivalent concentration	outcome
Cc1cc2c(=O)n(C)c(SCC(=O)c3cc4ccccc4o3)nc2s1	13 nM (active)	–
COc1ccccc1CNc1nc(-c2c(C)noc2C)nc2ccccc12	inactive	–
CN1C(=O)C[C@H](c2ccccc2)C1=O	inactive	–
CCc1ccc2oc(-c3ccc(N)cc3)nc2c1	inactive	–
CCOCC(=O)Nc1cc(OC)c(Cl)cc1OC	inactive	–
COc1cccc(Cn2c(=O)c(CCc3ccccc3)nc3cnc(N(C)C)nc32)c1	inactive	–
COc1ccc(OC)c(S(=O)(=O)Nc2ccccc2F)c1	inactive	–
COCCn1c(=O)c(CCc2ccccc2)nc2cncnc21	inactive	–
O=C(CNS(=O)(=O)c1cccc(C(F)(F)F)c1)Nc1ccccc1F	inactive	–
COC(=O)C(C)N(C#N)c1nc(C)nc(C)n1 (centres undefined)	inactive	–
CCCN1CC=C2C(C#N)=C(N)C(C#N)(C#N)C(c3cc(OC)ccc3OC)C2C1 (centres undefined)	10 nM (active)	–
Cc1ccc2c(c1)C(O)(CC(=O)c1cccnc1)C(=O)N2 (centres undefined)	inactive	–
CC12CCC(C(=O)N(CCC#N)CCC#N)(CC1=O)C2(C)C (centres undefined)	inactive	–
CC[N+](C)(CC)CCC[n+]1c(-c2ccccc2)c2cc(N)ccc2c2ccc(N)cc21	18 nM (active)	–
Oc1c(Br)cc(CN(Cc2cc(Br)c(O)c(Br)c2)C2CCCCC2)cc1Br	inactive	–
COC(=O)c1c(NC(=O)CSc2nc3c(c(=O)n(C)c(=O)n3C)n2C(C)C)sc(C)c1C	inactive	–
Clc1ccc(C(c2ccc(Cl)cc2)n2cc[n+](C[C@@H](OCc3ccc(Cl)cc3Cl)c3ccc(Cl)cc3Cl)c2)cc1	inactive	–
COc1ccc(C(=O)N2CCC[C@@]3(CCN(C(=O)NC(C)C)C3)C2)cc1	inactive	–
O=c1[nH]nc(Cc2ccccn2)c2ccccc12	inactive	–
CCN1CCN(C(=O)CN(C)S(=O)(=O)c2ccc(OC)cc2)CC1	inactive	–
CC(C)NC(=O)N1CC[C@@]2(CCCN(C(=O)c3cccn3C)C2)C1	inactive	–

Source: PubChem BioAssay AID593 (National Center for Advancing Translational Sciences (NCATS), 2007)
